According to PubChem BioAssay (EPA / NIEHS):
Activity calls are given as the source filed them. How the source made its calls: active means hit-call score of the fitted dose curve at least 0.9, where 1 is the maximum; inactive means score below 0.9.

Assays:
[1] = ATG_EGR_CIS: Attagene CIS-FACTORIAL HepG2 Assay for human Early Growth Response 1 (EGR1) (AID 2282938); conditions: HepG2 Attagene CIS-FACTORIAL EGR reporter mRNA; actives raise or lower the signal
Summary of the method: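 After 24 h compound exposure, RNA from reporter-transfected HepG2 cells was reverse-transcribed, PCR-amplified, fluorescently labelled and resolved by capillary electrophoresis. EGR1 reporter transcript changes, up or down, were fitted against DMSO, reflecting endogenous transcription-factor activity.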

[2] = ATG_M_19_CIS: Attagene CIS-FACTORIAL HepG2 Assay for M19 Transcription Factor (Internal Marker) (AID 2282939); conditions: HepG2 Attagene CIS-FACTORIAL M19 internal marker reporter; actives raise or lower the signal
Summary of the method: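 In this multiplexed cell assay, transiently transfected HepG2 reporter units report endogenous transcription-factor activity; after 24 hours of treatment, labelled reporter cDNA fragments are quantified by capillary electrophoresis and fitted bidirectionally against DMSO.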

[3] = ATG_ERE_CIS: Attagene CIS-FACTORIAL HepG2 Assay for Estrogen Response Element (ERE) (AID 2282940); conditions: HepG2 ERE cis-reporter, Attagene RNA transcript; actives raise or lower the signal
Summary of the method: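 Measuring endogenous transcription factor output, the assay doses transfected HepG2 cells for 24 hours and quantifies reporter transcripts by fluorescent RT-PCR and capillary electrophoresis, with DMSO as baseline.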

[4] = ATG_Ets_CIS: Attagene CIS-FACTORIAL HepG2 Assay for human Erythroblast Transformation Specific (ETS) (AID 2282941); conditions: HepG2 ETS cis-reporter transcription; AC50: actives raise or lower the signal unless noted; outcome: actives raise or lower the signal unless noted
Summary of the method: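 After transient cis-reporter transfection, HepG2 cells receive test chemical for 24 h. Reporter mRNA levels, measured by RT-PCR and capillary electrophoresis fluorescence, are analysed bidirectionally relative to the DMSO baseline.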

[5] = target: Hepatocyte nuclear factor 3-beta (Homo sapiens) (UniProt Q9Y261); experiment: ATG_FoxA2_CIS: Attagene CIS-FACTORIAL HepG2 Assay for human Forkhead box A2 (FOXA2) (AID 2282942); conditions: HepG2 cis-reporter transcription factor activity, 24 h; actives raise or lower the signal
Summary of the method: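 Endogenous transcription factor activity is captured via cis-element-driven reporter transcripts in transfected HepG2. Total RNA taken at 24 h post-dosing; labelled RT-PCR products resolved by capillary electrophoresis. Gain or loss fitted versus DMSO.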

[6] = ATG_FoxO_CIS: Attagene CIS-FACTORIAL HepG2 Assay for human Forkhead box O (FoxO) (AID 2282943); conditions: HepG2 Attagene cis-reporter, FoxO element, mRNA; actives raise or lower the signal
Summary of the method: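 Values reflect reporter mRNA induction or loss in HepG2 cells 24 h post-dosing, fitted bidirectionally with DMSO as negative control and baseline. Detection used RT-PCR and fluorescence capillary electrophoresis.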

[7] = ATG_GATA_CIS: Attagene CIS-FACTORIAL HepG2 Assay for human GATA Binding Protein (AID 2282944); conditions: HepG2 GATA cis-element reporter, Attagene multiplex mRNA; actives raise or lower the signal
Summary of the method: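 Measures endogenous transcription factor-driven reporter mRNA in HepG2 cells transiently carrying cis-regulated constructs. 24 h dosing; RNA via oligo(dT) reverse transcription, PCR, HpaI digestion, capillary electrophoresis; fitted relative to DMSO.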

[8] = ATG_GLI_CIS: Attagene CIS-FACTORIAL HepG2 Assay for human Zinc Finger Protein GLI1 (AID 2282945); conditions: HepG2, Attagene cis-factorial reporter mRNA, GLI element; actives raise or lower the signal
Summary of the method: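 HepG2 cells transiently transfected with cis-promoter multiplexed reporter units report endogenous transcription factor activity. After 24 h chemical exposure, reporter mRNA was quantified by RT-PCR, 6-FAM labelling, HpaI digestion and capillary electrophoresis, with bidirectional fitting against DMSO.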

[9] = target: Bile acid receptor (Homo sapiens) (UniProt Q96RI1); experiment: ATG_IR1_CIS: Attagene CIS-FACTORIAL HepG2 Assay for human Nuclear Receptor Subfamily 1 Group H Member 4 (NR1H4), IR1 submotif (AID 2282946); conditions: IR1 reporter transcription, actives raise or lower the signal
Summary of the method: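 Transient MRTU transfection, HepG2; 24 h dosing; RNA → RT-PCR → 6-FAM primer extension → HpaI digest → capillary electrophoresis fluorescence. Gain/loss of signal fitted relative to DMSO.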

[10] = ATG_GRE_CIS: Attagene CIS-FACTORIAL HepG2 Assay for human Glucocorticoid Response Elements (GRE) (AID 2282947); conditions: HepG2 GRE cis-reporter, Attagene multiplex mRNA; AC50: actives raise or lower the signal unless noted; outcome: actives raise or lower the signal unless noted
Summary of the method: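 HepG2 cells transiently transfected with multiple cis-promoter reporter units measure endogenous TF activity; 24 h compound exposure. Reporter mRNA quantified by RT-PCR, FAM labelling, HpaI digestion and capillary electrophoresis; bidirectional fit vs DMSO baseline.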

[11] = ATG_ISRE_CIS: Attagene CIS-FACTORIAL HepG2 Assay for human Interferon Regulatory Factor 1 (IRF1) binding to an Interferon-Stimulated Response Element (ISRE) (AID 2282948); conditions: HepG2 ISRE cis-reporter (Attagene), mRNA transcription readout; actives raise or lower the signal
Summary of the method: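 Quantitation relies on labelled RT-PCR fragments separated by capillary electrophoresis. Human HepG2 cells bearing cis-promoter reporter constructs were treated 24 h; DMSO served as baseline for bidirectional fitting.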

[12] = ATG_M_32_CIS: Attagene CIS-FACTORIAL HepG2 Assay for M32 Transcription Factor (Internal Marker) (AID 2282949); conditions: HepG2 Attagene cis-factorial M32 reporter, mRNA; actives raise or lower the signal;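 further: background control marker of the multiplexed CIS panel rather than a real target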
Summary of the method: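 Following 24 h chemical exposure of HepG2 cells transiently expressing cis-promoter reporter constructs, reporter transcript levels were determined by RT-PCR with fluorescent labelling and capillary electrophoresis, then fitted bidirectionally against DMSO.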

[13] = ATG_M_06_CIS: Attagene CIS-FACTORIAL HepG2 Assay for M06 Transcription Factor (Internal Marker) (AID 2282950); conditions: HepG2 Attagene CIS-FACTORIAL M06 internal marker reporter; actives raise or lower the signal
Summary of the method: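 One of many multiplexed endpoints: HepG2 reporter mRNA after 24 h dosing, detected by RT-PCR and capillary electrophoresis fluorescence; gain or loss of signal analysed against DMSO.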

[14] = target: Hypoxia-inducible factor 1-alpha (Homo sapiens) (UniProt Q16665); experiment: ATG_HIF1a_CIS: Attagene CIS-FACTORIAL HepG2 Assay for human Hypoxia Inducible Factor 1 (HIF1A) (AID 2282951); conditions: HepG2 Attagene cis-factorial HIF1a reporter transcription; actives raise or lower the signal
Summary of the method: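 Activity is fitted in both directions relative to DMSO. Reporter transcripts are read by RT-PCR, fluorescent primer extension and capillary electrophoresis after 24 h chemical treatment. The cells are HepG2 carrying transiently transfected cis-element-driven reporter units responding to endogenous factors.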

[15] = target: Heat shock factor protein 1 (Homo sapiens) (UniProt Q00613); experiment: ATG_HSE_CIS: Attagene CIS-FACTORIAL HepG2 Assay for human Heat Shock Transcription Factor 1 (HSE) (AID 2282953); conditions: HepG2 HSE cis-reporter, Attagene RNA transcription; actives raise or lower the signal
Summary of the method: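 Using HepG2 with transfected cis-driven reporter constructs, compound effects on endogenous factor activity are scored as reporter mRNA change at 24 h. Detection: RT-PCR, HpaI digestion, capillary electrophoresis; bidirectional fitting to DMSO.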

[16] = ATG_MRE_CIS: Attagene CIS-FACTORIAL HepG2 Assay for human Metal Responsive Element (MRE) (AID 2282954); conditions: HepG2 MRE cis-reporter transcription, Attagene multiplex; actives raise or lower the signal
Summary of the method: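 HepG2 cells transiently transfected with multiple cis-element reporter units measure endogenous MTF1-driven transcription. After 24 h compound exposure, reporter mRNA is quantified by RT-PCR with 6-FAM labelling, HpaI digestion and capillary electrophoresis; bidirectional fits versus DMSO.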

[17] = ATG_PBREM_CIS: Attagene CIS-FACTORIAL HepG2 Assay for human Phenobarbital-responsive Enhancer Module (PBREM) (AID 2282955); conditions: HepG2 PBREM cis-reporter, Attagene multiplexed transcription; actives raise or lower the signal
Summary of the method: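 Endogenous transcription factor activity was read from reporter transcripts in transiently transfected human HepG2 liver cells after 24 h dosing. RT-PCR products were fluorescently labelled, HpaI-cut and sized by capillary electrophoresis; activity fitted bidirectionally against DMSO baseline.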

[18] = target: Paired box protein Pax-6 (Homo sapiens) (UniProt P26367); experiment: ATG_Pax6_CIS: Attagene CIS-FACTORIAL HepG2 Assay for human Paired Box 6 (PAX6) (AID 2282956); conditions: HepG2 CIS-FACTORIAL PAX6 reporter transcription, RNA readout; actives raise or lower the signal
Summary of the method: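 After twenty-four hours of chemical exposure, transfected HepG2 cells are harvested for RNA. Cis-promoter reporter transcripts are amplified, fluorescently labelled and sized by capillary electrophoresis, with gain and loss of signal scored against DMSO.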

[19] = ATG_PXRE_CIS: Attagene CIS-FACTORIAL HepG2 Assay for human Pregnane X Receptor Element (PXRE) (AID 2282957); conditions: HepG2 Attagene CIS-FACTORIAL PXRE reporter, mRNA; actives raise or lower the signal
Summary of the method: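 Transiently transfected HepG2 cells were dosed and incubated for 24 h. RNA was then isolated, DNase-treated, reverse-transcribed and reporter sequences amplified. Labeled, HpaI-digested fragments were quantified by capillary electrophoresis against DMSO.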

[20] = target: Hepatocyte nuclear factor 6 (Homo sapiens) (UniProt Q9UBC0); experiment: ATG_HNF6_CIS: Attagene CIS-FACTORIAL HepG2 Assay for human Hepatocyte Nuclear Factor 6 (HNF6) (AID 2282952); conditions: HepG2 Attagene cis-factorial HNF6 reporter transcription; actives raise or lower the signal
Summary of the method: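 Reporter mRNA induction or loss in HepG2 after 24 h exposure; transient cis-MRTU transfection; fragments quantified by capillary electrophoresis; bidirectional analysis, DMSO as negative control.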

Measured: AC50

Chain of Hepatocyte nuclear factor 3-beta (Homo sapiens) (Q9Y261 whole entry, looked up): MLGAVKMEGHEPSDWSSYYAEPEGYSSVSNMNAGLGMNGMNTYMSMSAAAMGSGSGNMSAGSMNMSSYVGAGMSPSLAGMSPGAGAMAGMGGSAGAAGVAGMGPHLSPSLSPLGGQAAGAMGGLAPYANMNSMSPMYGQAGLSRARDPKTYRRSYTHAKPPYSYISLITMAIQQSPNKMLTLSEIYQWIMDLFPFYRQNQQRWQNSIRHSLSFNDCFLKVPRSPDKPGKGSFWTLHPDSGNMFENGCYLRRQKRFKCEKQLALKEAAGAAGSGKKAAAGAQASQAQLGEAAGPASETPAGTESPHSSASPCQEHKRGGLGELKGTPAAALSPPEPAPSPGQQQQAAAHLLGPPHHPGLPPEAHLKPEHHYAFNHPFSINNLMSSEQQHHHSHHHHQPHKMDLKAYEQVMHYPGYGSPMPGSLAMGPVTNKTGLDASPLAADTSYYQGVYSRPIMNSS
Chain of Paired box protein Pax-6 (Homo sapiens) (P26367 whole entry, looked up): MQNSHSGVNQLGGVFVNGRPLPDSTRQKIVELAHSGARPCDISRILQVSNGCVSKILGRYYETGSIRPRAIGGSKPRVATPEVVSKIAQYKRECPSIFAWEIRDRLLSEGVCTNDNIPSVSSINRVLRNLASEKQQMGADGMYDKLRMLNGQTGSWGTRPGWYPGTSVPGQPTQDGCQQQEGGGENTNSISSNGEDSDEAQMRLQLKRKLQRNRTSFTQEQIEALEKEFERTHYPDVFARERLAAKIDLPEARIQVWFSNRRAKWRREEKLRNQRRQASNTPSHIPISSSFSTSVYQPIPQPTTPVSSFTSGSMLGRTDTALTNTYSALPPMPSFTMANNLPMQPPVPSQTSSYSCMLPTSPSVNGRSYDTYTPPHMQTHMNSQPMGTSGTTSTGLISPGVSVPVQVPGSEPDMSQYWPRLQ
Chain of Heat shock factor protein 1 (Homo sapiens) (Q00613 whole entry, looked up): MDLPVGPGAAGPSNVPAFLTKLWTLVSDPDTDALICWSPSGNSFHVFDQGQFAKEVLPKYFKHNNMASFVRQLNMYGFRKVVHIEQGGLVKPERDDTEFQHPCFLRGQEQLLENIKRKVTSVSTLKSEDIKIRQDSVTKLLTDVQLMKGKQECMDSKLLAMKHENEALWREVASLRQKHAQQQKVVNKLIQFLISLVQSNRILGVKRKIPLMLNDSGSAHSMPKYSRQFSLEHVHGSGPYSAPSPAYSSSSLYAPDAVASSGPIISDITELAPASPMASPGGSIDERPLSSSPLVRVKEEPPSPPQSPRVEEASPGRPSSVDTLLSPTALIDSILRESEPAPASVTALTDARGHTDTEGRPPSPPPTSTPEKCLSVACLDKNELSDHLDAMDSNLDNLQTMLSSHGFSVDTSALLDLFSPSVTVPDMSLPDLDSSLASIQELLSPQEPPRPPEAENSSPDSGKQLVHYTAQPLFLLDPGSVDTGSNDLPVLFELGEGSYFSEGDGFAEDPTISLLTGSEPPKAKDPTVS
Chain of Hypoxia-inducible factor 1-alpha (Homo sapiens) (Q16665 whole entry, looked up): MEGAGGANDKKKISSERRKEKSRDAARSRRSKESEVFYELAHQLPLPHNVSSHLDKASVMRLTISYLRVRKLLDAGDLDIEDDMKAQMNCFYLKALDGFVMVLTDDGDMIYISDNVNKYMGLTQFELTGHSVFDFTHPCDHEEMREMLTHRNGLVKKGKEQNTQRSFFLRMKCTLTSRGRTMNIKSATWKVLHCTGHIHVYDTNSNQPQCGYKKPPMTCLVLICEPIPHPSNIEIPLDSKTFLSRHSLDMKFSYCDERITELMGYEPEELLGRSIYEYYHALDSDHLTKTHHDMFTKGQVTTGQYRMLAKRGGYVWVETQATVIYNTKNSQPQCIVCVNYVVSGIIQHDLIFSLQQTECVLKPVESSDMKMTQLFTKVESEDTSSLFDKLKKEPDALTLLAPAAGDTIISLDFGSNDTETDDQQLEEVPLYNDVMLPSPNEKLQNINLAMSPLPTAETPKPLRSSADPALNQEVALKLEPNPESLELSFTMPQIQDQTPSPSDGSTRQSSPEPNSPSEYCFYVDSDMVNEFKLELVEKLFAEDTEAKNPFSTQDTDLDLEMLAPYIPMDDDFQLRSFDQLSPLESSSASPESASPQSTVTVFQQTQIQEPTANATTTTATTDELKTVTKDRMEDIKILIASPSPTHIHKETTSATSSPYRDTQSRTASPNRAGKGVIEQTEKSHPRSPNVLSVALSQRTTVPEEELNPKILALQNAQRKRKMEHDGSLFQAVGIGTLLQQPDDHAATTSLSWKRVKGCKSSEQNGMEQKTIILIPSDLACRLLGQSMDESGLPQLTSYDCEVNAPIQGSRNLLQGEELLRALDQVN
Chain of Bile acid receptor (Homo sapiens) (Q96RI1 whole entry, looked up): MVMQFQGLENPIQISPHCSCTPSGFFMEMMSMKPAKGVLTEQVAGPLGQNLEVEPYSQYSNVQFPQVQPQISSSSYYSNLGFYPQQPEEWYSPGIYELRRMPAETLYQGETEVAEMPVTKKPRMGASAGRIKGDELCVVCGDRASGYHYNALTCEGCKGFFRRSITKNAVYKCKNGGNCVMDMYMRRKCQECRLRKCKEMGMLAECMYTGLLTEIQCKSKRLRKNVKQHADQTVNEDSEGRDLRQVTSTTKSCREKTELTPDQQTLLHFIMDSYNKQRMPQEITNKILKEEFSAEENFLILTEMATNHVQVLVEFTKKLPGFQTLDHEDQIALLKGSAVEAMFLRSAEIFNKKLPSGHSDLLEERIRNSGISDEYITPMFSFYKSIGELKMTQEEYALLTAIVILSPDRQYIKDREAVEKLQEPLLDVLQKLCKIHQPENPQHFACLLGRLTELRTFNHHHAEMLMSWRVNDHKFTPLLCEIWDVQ
Chain of Hepatocyte nuclear factor 6 (Homo sapiens) (Q9UBC0 whole entry, looked up, the tested form may be a part): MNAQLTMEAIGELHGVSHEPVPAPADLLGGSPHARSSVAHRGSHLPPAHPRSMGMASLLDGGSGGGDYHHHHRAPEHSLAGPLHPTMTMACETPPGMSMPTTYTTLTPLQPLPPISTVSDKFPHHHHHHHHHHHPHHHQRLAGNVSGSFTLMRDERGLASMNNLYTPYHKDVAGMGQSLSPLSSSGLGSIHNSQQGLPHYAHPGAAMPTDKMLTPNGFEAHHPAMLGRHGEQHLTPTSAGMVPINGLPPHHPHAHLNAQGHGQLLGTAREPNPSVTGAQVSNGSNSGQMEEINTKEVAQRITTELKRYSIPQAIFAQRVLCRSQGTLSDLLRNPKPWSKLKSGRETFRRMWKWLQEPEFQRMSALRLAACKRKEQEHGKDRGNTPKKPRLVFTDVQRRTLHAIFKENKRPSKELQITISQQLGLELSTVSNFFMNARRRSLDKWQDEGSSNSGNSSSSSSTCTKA

CCOC(=O)c1nc(C(Cl)(Cl)Cl)n(-c2ccc(Cl)cc2Cl)n1
inactive: [2] | [3] | [5] | [6] | [7] | [13] | [14] | [18]
active: [1] 100 µM | [4] 100 µM | [8] 164 µM | [9] 26.6 µM | [10] 169 µM | [11] 53.2 µM | [12] 63.9 µM | [15] 65.8 µM | [16] 74.7 µM | [17] 100 µM | [19] 2.06 µM

OCC1CCC(CO)CC1 (stereo unspecified)
active: [3] 23.2 µM
not listed: [15]
inactive: all other assays above

C=COC(=O)C(C)(C)CCCCCC
active: [3] 100 µM | [14] 130 µM | [19] 27.9 µM
not listed: [17]
inactive: all other assays above

C=Cc1ccc(O)c(OC)c1
active: [19] 26.6 µM
inactive: all other assays above

CC(C)(C)c1ccc(CCC=O)cc1
active: [3] 144 µM | [19] 22.3 µM
not listed: [15] | [20]
inactive: all other assays above

COc1cc([N+](=O)[O-])ccc1N
not listed: [11]
inactive: all other assays above

FC(OC(F)(F)C(F)(F)C(F)(F)F)C(F)(F)F (stereo unspecified)
not listed: [17]
inactive: all other assays above

CC(C)(O)C(=O)c1ccccc1
active: [19] 36.2 µM
not listed: [15] | [17]
inactive: all other assays above

CCN(CCC#N)c1ccccc1
active: [19] 39.6 µM
not listed: [15] | [20]
inactive: all other assays above

CCC(=O)C=Cc1ccc(OC)cc1
active: [1] 100 µM | [11] 100 µM | [14] 62.7 µM | [20] 124 µM | [16] 65.4 µM | [19] 26.9 µM
not listed: [15]
inactive: all other assays above

O=C1OC(=O)C(F)(F)C1(F)F
inactive: all assays above

FC(F)(F)C1(F)C(F)(F)C(F)(F)C(F)(F)C(F)(C(F)(F)F)C1(F)F (stereo unspecified)
not listed: [17] | [20]
inactive: all other assays above

CCOC=O
active: [3] 59.3 µM
not listed: [8]
inactive: all other assays above

COc1ccccc1NC(=O)c1cc2ccccc2cc1O
active: [1] 52.9 µM | [4] 46.5 µM | [6] 100 µM | [7] 41.1 µM | [8] 60.7 µM | [10] 100 µM | [14] 22.7 µM | [20] 137 µM | [16] 23.3 µM | [18] 54.8 µM | [19] 1.63 µM
inactive: [2] | [3] | [5] | [12] | [13]
